Assay outcomes deposited in PubChem by National Center for Advancing Translational Sciences (NCATS).
The entries come from a sample that favours hits as a whole.
FBPA Giardia inh: inhibitors of Giardia lamblia fructose-1,6-bisphosphate aldolase; A8B2U2; purified Giardia FBPA; Potency, µM (series often up to 59.6 µM), usual class: inhibitors; 290,000 compounds, 0.71% hits; AID 2451; also: nearly all actives have a fitted effect of over 55% in size
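40 nM FBPA preincubated 10 min at RT with compound (up to 57.5 uM final), then substrate plus GAPDH/TPI/NAD/arsenate coupling and diaphorase/resazurin added. Fluorescence read after 20 min at RT, 525/598 nm.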
LmPK inhibitor: LmPK (Leishmania mexicana) enzyme inhibition; Q27686; purified LmPK, Kinase-Glo ATP luminescence, 1 h; Potency, µM (top dose mostly 57.5 µM), most hits filed as inhibitors; 290,000 compounds, 0.37% hits
Target sequence (Q27686 whole entry, looked up): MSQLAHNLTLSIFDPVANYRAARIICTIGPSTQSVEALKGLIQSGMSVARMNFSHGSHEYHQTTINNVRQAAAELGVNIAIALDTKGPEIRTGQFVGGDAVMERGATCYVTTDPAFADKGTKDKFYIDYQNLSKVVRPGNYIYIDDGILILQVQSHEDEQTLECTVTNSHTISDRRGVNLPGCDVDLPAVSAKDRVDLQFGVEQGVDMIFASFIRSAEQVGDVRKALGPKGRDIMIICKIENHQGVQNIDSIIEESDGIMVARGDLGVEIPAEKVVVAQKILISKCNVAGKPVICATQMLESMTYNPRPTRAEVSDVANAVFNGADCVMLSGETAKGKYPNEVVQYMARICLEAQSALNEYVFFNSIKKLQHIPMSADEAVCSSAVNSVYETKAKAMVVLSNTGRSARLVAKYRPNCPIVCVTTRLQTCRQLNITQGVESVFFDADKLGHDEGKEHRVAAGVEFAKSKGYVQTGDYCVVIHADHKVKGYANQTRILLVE
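In 50 mM imidazole pH 7.2 with 7 mM MgCl2, LmPK (0.1 nM) turned over PEP (0.5 mM) and ADP (0.1 mM) for 1 h at room temperature. Luciferase read-out of ATP.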
Cycloheximide cs: affects cycloheximide protein synthesis inhibition readout, counter-screen; cell reporter, cycloheximide protein synthesis inhibition counterscreen; max response, %; 300,000 compounds, 12% hits; AID 2314; in the data active = max response mostly above about 13%, no sharp cut-off; inactive = mostly below about 14%; also: read at 38.3 µM for the half of the compounds with a filed dose
Shiga inhibitor: inhibitors of Shiga toxin in Vero cells. Vero cells, Shiga toxin protein synthesis inhibition reporter. inhibition, % at 38.7 µM. 290,000 compounds, 9.2% hits; in the data active = inhibition mostly above about 28%, no sharp cut-off; inactive = mostly below about 43%
RE007 growth inh: less growth of the S. pombe RE007 Vpr strain. 360,000 compounds, 0.21% hits. Potency, µM (highest dose often 92.2 µM), actives largely listed as inhibitors. S. pombe RE007 Vpr strain, BacTiter-Glo ATP luminescence, 24 h; active = well fitted falling curve with a large enough effect; inconclusive = small, poorly fitted or top-dose-only effect; inactive = no such curve, though single readings can be large or run the other way; also: nearly all actives have a fitted effect of over 50% in size
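Fission yeast RE007 carrying one integrated HIV-1 vpr copy, seeded at OD 0.01 in PMG+AL medium with 23 nL pinned compound. Grown 24 h at 30 degrees; viability read by BacTiter-Glo luminescence after 5 min.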
TbPYK inhibitor: T. brucei pyruvate kinase inhibition | Q57TT1 | TbPYK enzyme, Kinase-Glo Plus ATP luminescence, 45 min | Potency, µM (highest dose often 76.8 µM), usual class: inhibitors | 410,000 compounds, 0.12% hits | AID 624173; also: nearly all actives have a fitted effect of over 50% in size
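Luminescent Kinase-Glo Plus end-point after 45 min room-temperature reaction of T. brucei pyruvate kinase started with 130 uM ADP (final). Buffer TEA 50 mM pH 7.2 with KCl, MgCl2, BSA, Tween-20; titration-based qHTS with fitted concentration-effect curves.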
Of the large screens only hits and unclear results are named; the others gave an inactive call. Unless noted, calls follow the shape of the dose curve; as a rule, active = well fitted curve in the direction sought with a large enough effect; inconclusive = small, poorly fitted or top-dose-only effect, or another doubt; inactive = no such curve, though single readings can be large; an effect the other way counts as inactive or inconclusive.

FCCCOc1ccc(-c2ccnc(-c3ccccc3)n2)cc1	Cycloheximide cs 28, Shiga inhibitor 81
O=C(O)c1cc(Cl)c(Cl)cc1C(=O)Nc1cccnc1	none (no result: RE007 growth inh, TbPYK inhibitor)
CCNC(=S)Nc1ccc(N(c2ccccc2)C(C)C)cc1	Cycloheximide cs 17, Shiga inhibitor 57
Cc1nc(N2N=C(c3ccc(Cl)cc3)CC2c2ccco2)sc1C(=O)N(C)C (stereo not given)	Cycloheximide cs 27
Nc1cccc(CCc2nc3cc4ccccc4cc3[nH]2)c1	Cycloheximide cs 22, Shiga inhibitor 36
CCC(=O)n1nc(-c2ccco2)nc1SCc1ccccc1	Cycloheximide cs 35.2, Shiga inhibitor 31.6
O=C1C(=O)N(c2ccccc2)C(c2ccccc2[N+](=O)[O-])/C1=C(\O)c1ccccc1 (stereo not given)	none
CN(CCC1CCCCO1)C(=O)CCc1nnc(CCc2ccccc2)o1 (stereo not given)	Cycloheximide cs 32, Shiga inhibitor 47 (no result: FBPA Giardia inh)
CCCn1nc(NC(=O)c2cccs2)c2cc3cc(C)ccc3nc21	Cycloheximide cs 25.4, Shiga inhibitor 36.8
Cc1ccccc1Nc1nc(N)nc(CSc2nnnn2C)n1	Cycloheximide cs 48, Shiga inhibitor 118
Cc1cccc(C(=O)N2c3ncnn3C3(CCCCC3)[C@@H]3CCCC[C@@H]32)c1	none (no result: FBPA Giardia inh, LmPK inhibitor, Cycloheximide cs, Shiga inhibitor, RE007 growth inh)
Cc1ccc(C(=O)Nc2nnc(CC(=O)N/N=C/c3ccc(O)c(O)c3)s2)cc1	FBPA Giardia inh inconclusive, Cycloheximide cs 23.6 (no result: RE007 growth inh)
O=C(c1cc(-c2ccc(Cl)cc2)on1)N1CCCCCC1	Cycloheximide cs 26.8, Shiga inhibitor 109.4
Cc1ccc2nc(NC(=O)C3CCN(c4ncnc5sc(C)c(C)c45)CC3)sc2c1	Cycloheximide cs 18.2 (no result: FBPA Giardia inh)
CCCC[C@@H]1CCCO[C@@](C(=O)NCc2ccccc2)(C(F)(F)F)C1	none (no result: LmPK inhibitor, RE007 growth inh, TbPYK inhibitor)
CCCCNC(=S)Nc1ccc(-c2nc3ccc(C)cc3s2)cc1	Cycloheximide cs 65, Shiga inhibitor 51, RE007 growth inh inconclusive
CCOC(=O)C(/C=C(\C#N)C(=O)OCC)=C(/N)N1CCN(c2ccccc2)CC1	none
Nc1ccc(-c2nnn(Cc3ccccc3F)n2)cc1	Cycloheximide cs 32, Shiga inhibitor 55
CNc1cccc2c1C(=O)c1ccccc1C2=O	Cycloheximide cs 15.6
Cc1ccsc1/C=N/NS(=O)(=O)c1ccc([N+](=O)[O-])cc1	Cycloheximide cs 48
COCCC(=O)N1CCC(Oc2ccc(C(=O)N(C)C3CCCCC3)cc2)CC1	Cycloheximide cs 12 (no result: Shiga inhibitor)
O=C(CCN1CCC(c2ccccc2)C1)c1ccc2c(c1)OCCO2 (stereo not given)	Cycloheximide cs 13, RE007 growth inh inconclusive
CC(=O)c1cc(-c2ccc(F)cc2)n(CCC(=O)NCc2ccc(C)cc2)c1C	none (no result: FBPA Giardia inh, LmPK inhibitor, Cycloheximide cs, Shiga inhibitor, RE007 growth inh)
CCCC(=O)N1CCN(c2nc3ccc(Cl)cc3s2)CC1	Cycloheximide cs 43, Shiga inhibitor 50 (no result: FBPA Giardia inh)
COC1=CC(=O)O[C@@H](/C=C\c2ccccc2)C1	none (no result: LmPK inhibitor, Cycloheximide cs, Shiga inhibitor, RE007 growth inh, TbPYK inhibitor)
O=C(Cn1cc([N+](=O)[O-])ccc1=O)NCc1ccc(Cl)cc1Cl	Cycloheximide cs 33, Shiga inhibitor 24 (no result: FBPA Giardia inh)
O=C(Nc1nccs1)c1cccnc1Cl	none
COc1ccccc1-c1nc(SCc2ccccn2)n[nH]1	Cycloheximide cs 41, Shiga inhibitor 76
O=c1c2c3c(sc2nc2n1CCCC2)CCCC3	Cycloheximide cs 19, Shiga inhibitor 42, RE007 growth inh 28µM
CCc1cc[n+](-c2nc3ccccc3nc2[N-]S(=O)(=O)c2ccc(Br)s2)cc1	Cycloheximide cs 13
CCOc1ccccc1NC(=O)N1CCc2cc(S(=O)(=O)N3CCC(C)CC3)ccc21	none (no result: FBPA Giardia inh, LmPK inhibitor, Cycloheximide cs, Shiga inhibitor, RE007 growth inh)
COc1ccc(NC(=O)CN(C)S(=O)(=O)c2ccc(Br)s2)cc1	none
CCNC(=S)/N=C(\N)Nc1nc(C)c2cc(C)ccc2n1	Cycloheximide cs 43, Shiga inhibitor 88
Cc1ccc2c(c1)cc(C(=O)NCc1ccccc1C)n2C	none (no result: FBPA Giardia inh, LmPK inhibitor, Cycloheximide cs, Shiga inhibitor, RE007 growth inh)
CC(C)c1cc(C(=O)NNC(=S)NC2CCCCC2)cs1	Cycloheximide cs 31.6, Shiga inhibitor 51.0 (no result: FBPA Giardia inh)
Cn1ncc(Cl)c1C(=O)Nc1ccc2c(c1)OCO2	Cycloheximide cs 21.5 (no result: FBPA Giardia inh)
CCn1c(NCc2c[nH]c3ccccc23)nc2ccccc21	none (no result: FBPA Giardia inh, LmPK inhibitor, Cycloheximide cs, Shiga inhibitor)
